Activity calls are given as the source filed them. Unless noted, the rule behind the calls is not given here.
Tests used:
[1] = compound effects on lung adenocarcinoma cell viability – A549, calcein-AM fluorescence, 48 h, basal, profiling panel (AID 1162); settings: higher = more signal; note: test concentration not given here
[2] = compound effects on differentiated 3T3-L1 adipocyte viability – cell-based, 3T3-L1 adipocytes, calcein-AM fluorescence, 48 h, basal, profiling panel (AID 1163); settings: 3T3-L1 adipocytes viability, higher = more signal; note: test concentration not given here
[3] = compound effects on hepatocellular carcinoma cell viability – HepG2, calcein-AM fluorescence, 48 h, basal, profiling panel (AID 1164); settings: higher = more signal; note: test concentration not given here
[4] = compound effects on multiple myeloma cell viability – MM1S, calcein-AM fluorescence, 48 h, basal, profiling panel (AID 1165); settings: higher = more signal;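 note: viability of MM1S multiple myeloma cells under basal unstimulated conditions; test concentration not given here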
[5] = calcein-AM signal in unstimulated myeloma cells – cell-based, calcein-AM fluorescence, 48 h, PK04 Diversity Set, profiling panel (AID 1166); settings: higher = more signal; RPMI8226 myeloma viability, calcein-AM fluorescence, 48 h unless noted;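 note: cells grown under basal conditions without added stimulus; test concentration not given here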
[6] = JC-1 mitochondrial signal, unstimulated HepG2 cells – cell-based, JC-1 fluorescence, 24 h, 100 nL compound, profiling panel (AID 1167); settings: HepG2 mitochondrial potential, higher = more signal; note: test concentration not given here
[7] = JC-1 mitochondrial signal, unstimulated adipocytes – cell-based, JC-1 fluorescence, 3T3-L1 adipocytes, 24 h, 100 nL compound, profiling panel (AID 1168); settings: JC-1 mitochondrial fluorescence; higher = more signal, called active from +8 up or from −8 down unless noted; note: test concentration not given here
[8] = JC-1 mitochondrial signal, unstimulated myeloma cells – cell-based, JC-1 fluorescence, RPMI8226, 24 h, 100 nL compound, profiling panel (AID 1169); settings: higher = more signal; RPMI8226 myeloma, JC-1 mitochondrial potential fluorescence, 24 h unless noted; note: test concentration not given here
[9] = JC-1 mitochondrial signal, unstimulated MM1S myeloma – cell-based, JC-1 fluorescence, 24 h, 100 nL compound, profiling panel (AID 1170); settings: MM1S mitochondrial potential, higher = more signal; note: test concentration not given here
[10] = resazurin metabolic signal in A549 cells – cell-based, resazurin fluorescence, 24 h, PK04 Diversity Set, profiling panel (AID 1171); settings: A549 viability; higher = more signal, called active from +8 up or from −8 down unless noted; note: test concentration not given here
[11] = resazurin metabolic signal in HepG2 cells – cell-based, resazurin fluorescence, 24 h, PK04 Diversity Set, profiling panel (AID 1172); settings: HepG2 viability, higher = more signal; note: test concentration not given here
[12] = budding yeast growth changes without added modifier – OD600, strain BY4716, 24 h, basal condition, primary screen (AID 1173); settings: S. cerevisiae BY4716 growth, OD600, 24 h; higher = more signal, called active from +8 up or from −8 down unless noted
[13] = viability profiling in MM1S myeloma cells – cell-based, resazurin fluorescence, basal, 24 h, PK04 Diversity Set, profiling panel (AID 1174); settings: higher = more signal, called active from +8 up or from −8 down unless noted; note: test concentration not given here
[14] = biological target: Dihydroorotate dehydrogenase (quinone), mitochondrial (Plasmodium falciparum (isolate 3D7)) (UniProt Q08210); test: inhibition of P. falciparum DHODH – biochemical, C-terminal His tag, absorbance 600 nm, primary screen (AID 1175); settings: PfDHODH enzyme, DCIP absorbance 600 nm; higher = more signal, called active from +8 up or from −8 down unless noted;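 note: recombinant parasite enzyme with a five histidine tag at its C terminus; test concentration not given here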
[15] = inhibition of PAO1 biofilm formation – strain PAO1, LB-PBS medium, absorbance 600 nm, primary screen (AID 1176); note: test concentration not given here; settings: P. aeruginosa PAO1 growth/biofilm, A600, 12 h; higher = more signal
[16] = growth modulation of vineyard yeast isolate – strain RM11-1a, OD600, basal, 24 h, primary screen (AID 1177);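 note: cultures grown under basal conditions with no added stressor; test concentration not given here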; settings: S. cerevisiae RM11-1a growth, OD600, 24 h; higher = more signal, called active from +8 up or from −8 down unless noted
[17] = growth of efflux-deficient E. coli DRC39 – strain DRC39, OD650, 24 h, E. coli filamentation inducers, primary screen (AID 1178);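 note: growth measured as culture turbidity by optical density at 650 nm; test concentration not given here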; settings: E. coli DRC39 acrAB; higher = more signal, called active from +8 up or from −8 down unless noted
[18] = growth of efflux-deficient E. coli DRC39 – strain DRC39, OD650, 48 h, E. coli filamentation inducers, primary screen (AID 1179);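 note: screen aims at cell division blockers that make cells filament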; settings: E. coli DRC39 delta-acrAB growth, higher = more signal, called active from +8 up or from −8 down unless noted
[19] = viability profiling in RPMI8226 myeloma cells – cell-based, resazurin fluorescence, basal, 24 h, PK04 Diversity Set, profiling panel (AID 1180); settings: higher = more signal; RPMI8226 viability, resazurin fluorescence, 24 h unless noted;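 note: RPMI8826 multiple myeloma cell line at 5000 cells per well; test concentration not given here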
[20] = biological target: E3 ubiquitin-protein ligase XIAP (Homo sapiens) (UniProt P98170); test: small molecules binding XIAP protein – biophysical, small-molecule microarray, fluorescence 635 nm, primary screen (AID 1181); settings: higher = more signal;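 note: score merges 667 nm emission and signal to noise over triplicate slides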
Sequence of E3 ubiquitin-protein ligase XIAP (Homo sapiens) (P98170 whole entry, looked up): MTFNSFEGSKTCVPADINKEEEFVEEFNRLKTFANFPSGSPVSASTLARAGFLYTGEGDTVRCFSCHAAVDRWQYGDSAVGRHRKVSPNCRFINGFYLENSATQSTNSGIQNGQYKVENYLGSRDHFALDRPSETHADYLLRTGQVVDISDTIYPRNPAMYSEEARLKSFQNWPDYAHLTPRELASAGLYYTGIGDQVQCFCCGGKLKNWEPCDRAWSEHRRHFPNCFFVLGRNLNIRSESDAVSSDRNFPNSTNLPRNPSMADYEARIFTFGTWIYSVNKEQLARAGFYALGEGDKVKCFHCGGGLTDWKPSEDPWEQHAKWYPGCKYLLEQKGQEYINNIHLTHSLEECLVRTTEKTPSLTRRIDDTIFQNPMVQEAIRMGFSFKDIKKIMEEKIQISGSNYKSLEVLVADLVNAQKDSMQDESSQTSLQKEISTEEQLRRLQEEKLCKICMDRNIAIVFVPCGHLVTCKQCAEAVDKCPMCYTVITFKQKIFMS

Sequence of Dihydroorotate dehydrogenase (quinone), mitochondrial (Plasmodium falciparum (isolate 3D7)) (Q08210 whole entry, looked up): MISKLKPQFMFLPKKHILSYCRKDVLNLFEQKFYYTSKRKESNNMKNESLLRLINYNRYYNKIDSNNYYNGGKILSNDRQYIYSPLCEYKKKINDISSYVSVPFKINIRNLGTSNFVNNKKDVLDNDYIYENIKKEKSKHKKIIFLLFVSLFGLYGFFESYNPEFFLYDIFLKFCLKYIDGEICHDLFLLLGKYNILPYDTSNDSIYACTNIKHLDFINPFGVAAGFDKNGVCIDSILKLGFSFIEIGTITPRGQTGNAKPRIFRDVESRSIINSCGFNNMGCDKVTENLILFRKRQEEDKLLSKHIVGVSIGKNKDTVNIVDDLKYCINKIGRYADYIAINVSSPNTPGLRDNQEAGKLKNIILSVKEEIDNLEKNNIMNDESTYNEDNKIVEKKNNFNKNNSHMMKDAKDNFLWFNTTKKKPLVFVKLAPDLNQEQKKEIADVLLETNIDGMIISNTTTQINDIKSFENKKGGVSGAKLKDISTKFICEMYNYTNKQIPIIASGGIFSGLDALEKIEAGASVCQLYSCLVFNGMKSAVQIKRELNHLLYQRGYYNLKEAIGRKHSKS

CCCC[C@@H]1C[C@H]1[C@@H](NP(=O)(c1ccccc1)c1ccccc1)c1ccc(Cl)cc1
z-score [1]: -0.656
z-score [2]: -1.31
z-score [3]: -0.868
z-score [4]: -2.05
z-score [5]: -4.62
z-score [6]: -1.35
z-score [7]: -0.729 (inactive)
z-score [8]: -0.861
z-score [9]: -1.11
z-score [10]: 2.22 (inactive)
z-score [11]: 1.46
z-score [12]: -1.14 (inactive)
z-score [13]: 0.105 (inactive)
composite z-score [14]: -0.717 (inactive)
z-score [15]: 0.122 (inactive)
z-score [16]: -0.357 (inactive)
z-score [17]: -0.429 (inactive)
z-score [18]: -0.363 (inactive)
z-score [19]: -0.0326
composite z-score [20]: 0.0077

CCc1cc2c(nc1CC)CCN(CCC(C)=NOC)C2
z-score [1]: 0.151
z-score [2]: 0.504
z-score [3]: 0.0911
z-score [4]: 0.69
z-score [5]: -2.14
z-score [6]: 2.55
z-score [7]: -1.37 (inactive)
z-score [8]: 1.07
z-score [9]: 0.196
z-score [10]: -0.521 (inactive)
z-score [11]: -0.64
z-score [12]: -0.37 (inactive)
z-score [13]: 0.0324 (inactive)
composite z-score [14]: 0.273 (inactive)
z-score [15]: 0.0738 (inactive)
z-score [16]: 0.246 (inactive)
z-score [17]: -0.983 (inactive)
z-score [18]: -2.63 (inactive)
z-score [19]: 0.0393
composite z-score [20]: -0.0773

COC(=O)NCC=Cc1nc(CCC=CC(=O)O[C@H]2CC3CC(=O)O[C@@H](C=CCC(C)C)C[C@@H]4CC[C@H](C)[C@@H](C[C@@H](OC)C[C@H](C2)O3)O4)co1
z-score [1]: -1.61
z-score [2]: -0.804
z-score [3]: -1.29
z-score [4]: -2.61
z-score [5]: -2.97
z-score [6]: 0.49
z-score [7]: 0.249 (inactive)
z-score [8]: -0.908
z-score [9]: -2.54
z-score [10]: -4.04 (inactive)
z-score [11]: -1.05
z-score [12]: -1.03 (inactive)
z-score [13]: -2.04 (inactive)
composite z-score [14]: -0.646 (inactive)
z-score [15]: 0.168 (inactive)
z-score [16]: -0.659 (inactive)
z-score [17]: 0.523 (inactive)
z-score [18]: 0.666 (inactive)
z-score [19]: -1.95
composite z-score [20]: -0.102

CN1CCC(c2ccc(CO)cc2)=CC1C1CC1 (stereo not given)
z-score [1]: 0.169
z-score [2]: -0.228
z-score [3]: 0.061
z-score [4]: -1.25
z-score [5]: 0.0447
z-score [6]: -0.851
z-score [7]: -0.625 (inactive)
z-score [8]: 0.604
z-score [9]: -0.409
z-score [10]: -0.374 (inactive)
z-score [11]: -0.777
z-score [12]: 0.574 (inactive)
z-score [13]: -0.55 (inactive)
composite z-score [14]: -0.54 (inactive)
z-score [15]: -0.247 (inactive)
z-score [16]: -0.123 (inactive)
z-score [17]: 0.501 (inactive)
z-score [18]: 0.389 (inactive)
z-score [19]: -0.869
composite z-score [20]: 0.284

CN1CCC(c2ccc(CO)cc2)=CC1c1cccs1 (stereo not given)
z-score [1]: 0.368
z-score [2]: -0.393
z-score [3]: -0.153
z-score [4]: -2.81
z-score [5]: -0.157
z-score [6]: -1.28
z-score [7]: -0.581 (inactive)
z-score [8]: 0.554
z-score [9]: -0.277
z-score [10]: -0.103 (inactive)
z-score [11]: -0.792
z-score [12]: -1.01 (inactive)
z-score [13]: -0.694 (inactive)
composite z-score [14]: 0.083 (inactive)
z-score [15]: -0.329 (inactive)
z-score [16]: 1.13 (inactive)
z-score [17]: -0.543 (inactive)
z-score [18]: -0.447 (inactive)
z-score [19]: -0.118
composite z-score [20]: 0.152

COC(=O)[C@@]1(Cc2ccccc2)[C@H]2c3cc(C(=O)N(C)C)n(C)c3C[C@H]2CN1C(=O)c1ccccc1
z-score [1]: -1.73
z-score [2]: -0.537
z-score [3]: -0.189
z-score [4]: 0.0394
z-score [5]: -1.19
z-score [6]: 0.0427
z-score [7]: -0.078 (inactive)
z-score [8]: -0.318
z-score [9]: -0.437
z-score [10]: 0.0026 (inactive)
z-score [11]: -0.0935
z-score [12]: 0.658 (inactive)
z-score [13]: -0.923 (inactive)
composite z-score [14]: -0.105 (inactive)
z-score [15]: -0.222 (inactive)
z-score [16]: 0.299 (inactive)
z-score [17]: 0.0242 (inactive)
z-score [18]: 0.0618 (inactive)
z-score [19]: -0.0721
composite z-score [20]: 0.071

CCCc1cc2c(n1Cc1ccco1)C(C)C1CN(C(=O)c3ccccc3)C(C)(C(=O)OC)C21 (stereo not given)
z-score [1]: -0.136
z-score [2]: 0.227
z-score [3]: -0.369
z-score [4]: -3.24
z-score [5]: -2.66
z-score [6]: 2.35
z-score [7]: -1.5 (inactive)
z-score [8]: 0.228
z-score [9]: -1.53
z-score [10]: -1.36 (inactive)
z-score [11]: -1.24
z-score [12]: -0.0767 (inactive)
z-score [13]: -1.85 (inactive)
composite z-score [14]: -0.455 (inactive)
z-score [15]: 1.9 (inactive)
z-score [16]: 0.264 (inactive)
z-score [17]: -1.25 (inactive)
z-score [18]: -0.951 (inactive)
z-score [19]: -1.3
composite z-score [20]: 0.471

c1ccc(-c2cc3c(nc2-c2ccccc2)CCNC3)cc1
z-score [1]: 0.765
z-score [2]: -0.106
z-score [3]: 0.246
z-score [4]: 0.195
z-score [5]: 0.145
z-score [6]: 0.506
z-score [7]: -0.239 (inactive)
z-score [8]: 0.179
z-score [9]: -0.0254
z-score [10]: 0.983 (inactive)
z-score [11]: 0.469
z-score [12]: -0.0743 (inactive)
z-score [13]: 0.526 (inactive)
composite z-score [14]: 1.07 (inactive)
z-score [15]: -0.0933 (inactive)
z-score [16]: 1.36 (inactive)
z-score [17]: 0.306 (inactive)
z-score [18]: -0.29 (inactive)
z-score [19]: 0.938
composite z-score [20]: -0.0344
